# Reference: PubChem BioAssay (EPA / NIEHS)
# Some structures have more than one record in an assay (separate samples or runs), and their calls can disagree. Activity calls are given as the source filed them. The calls were made as follows: active = hit-call score of the fitted dose curve at least 0.9, where 1 is the maximum; inactive = score below 0.9.
# What was measured:
# Settings in all cases: primary human HUVEC with PBMC; actives raise or lower the signal
# [1] = BSK_LPS_PGE2: BioMAP Diversity Plus: LPS Assay for Prostaglandin E2 (PGE2) Biomarker Activity (AID 2283082);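 as to AC50: secreted prostaglandin E2 measured by ELISA in LPS-stimulated co-culture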
# Procedure, shortened: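 Primary human endothelial cells and blood mononuclear cells, co-cultured with LPS, receive test chemical; PGE2 ELISA follows at 24 h, with SRB-stained parallel cultures flagging cytotoxicity.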
# [2] = read-out: Macrophage colony-stimulating factor (MCSF), CSF1 (gene 1435); assay: BSK_LPS_MCSF: BioMAP Diversity Plus: LPS Assay for Macrophage colony-stimulating factor (MCSF) Biomarker Activity (AID 2283083)
# Procedure, shortened: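 HUVEC + PBMC co-culture (human primary), 24 h post-dose; M-CSF by ELISA; gain/loss of signal fitted bidirectionally vs DMSO baseline.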
# [3] = read-out: Tissue Factor, F3 (gene 2152); assay: BSK_LPS_TissueFactor: BioMAP Diversity Plus: LPS Assay for Tissue Factor Biomarker Activity (AID 2283084)
# Procedure, shortened: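 HUVEC/PBMC co-culture, LPS-activated; CD142 ELISA read 24 h post-dose; bidirectional curve fit vs DMSO negative control.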
# [4] = read-out: Tumor necrosis factor (Homo sapiens) (UniProt P01375); assay: BSK_LPS_TNFa: BioMAP Diversity Plus: LPS Assay for Tumour Necrosis Factor alpha (TNFa) Biomarker Activity (AID 2283085);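 as to AC50: TNFa protein level quantified by ELISA in the co-culture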
# Procedure, shortened: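 ELISA-based TNFa endpoint in a human endothelial–PBMC co-culture sampled 24 h post-exposure. Curves were fitted in both directions using DMSO as baseline of activity.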
# [5] = read-out: Vascular cell adhesion molecule 1 (VCAM1), VCAM1 (gene 7412); assay: BSK_LPS_VCAM1: BioMAP Diversity Plus: LPS Assay for Vascular cell adhesion molecule 1 (VCAM1) Biomarker Activity (AID 2283086)
# Procedure, shortened: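 Measured by ELISA: VCAM-1 in LPS-activated HUVEC/PBMC co-cultures 24 h after treatment. Values reflect bidirectional fitting with DMSO as baseline.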
# [6] = read-out: CD38, CD38 (gene 952); assay: BSK_SAg_CD38: BioMAP Diversity Plus: SAg Assay for CD38 Biomarker Activity (AID 2283087)
# Procedure, shortened: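 Measures CD38 on a human endothelial/PBMC co-culture driven by SEB and TSST-1, 24 h after compound exposure, using ELISA with fluorescence detection; DMSO defines baseline for bidirectional curve fitting.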
# [7] = read-out: CD40, CD40 (gene 958); assay: BSK_SAg_CD40: BioMAP Diversity Plus: SAg Assay for CD40 Biomarker Activity (AID 2283088)
# Procedure, shortened: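 HUVEC/PBMC co-culture, 24 h post-dose; CD40 by ELISA, fluorescence intensity; bidirectional fit vs DMSO negative control.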
# [8] = read-out: CD69, CD69 (gene 969); assay: BSK_SAg_CD69: BioMAP Diversity Plus: SAg Assay for CD69 Biomarker Activity (AID 2283089);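 as to AC50: cell surface CD69 protein quantified by ELISA with fluorescence detection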
# Procedure, shortened: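 HUVEC co-cultured with PBMC were dosed with chemical, and CD69 was measured by ELISA with fluorescence read-out 24 h later. Bidirectional curve fitting used DMSO as negative control and activity baseline.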
# [9] = read-out: Monocyte Chemoattractant Protein-1 (MCP1), CCL2 (gene 6347); assay: BSK_SAg_MCP1: BioMAP Diversity Plus: SAg Assay for Monocyte Chemoattractant Protein-1 (MCP1) Biomarker Activity (AID 2283090)
# Procedure, shortened: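 Values derive from bidirectional fitting of ELISA-measured MCP1 against DMSO controls. Readings were taken 24 h after dosing human vascular endothelial cells co-cultured with peripheral blood mononuclear cells under superantigen stimulation.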
# Sequence of Tumor necrosis factor (Homo sapiens) (P01375 whole entry, looked up): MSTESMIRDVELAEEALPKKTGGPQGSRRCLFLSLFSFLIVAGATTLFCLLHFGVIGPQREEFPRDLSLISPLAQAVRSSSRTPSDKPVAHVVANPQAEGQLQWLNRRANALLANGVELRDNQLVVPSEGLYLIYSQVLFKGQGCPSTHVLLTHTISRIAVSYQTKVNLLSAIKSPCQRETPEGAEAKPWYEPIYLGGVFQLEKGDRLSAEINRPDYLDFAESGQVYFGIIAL
smiles,measurement,setting,value
CCNc1nc(NC(C)(C)C)nc(SC)n1,outcome,[1],inactive
same,outcome,[2],inactive
same,outcome,[3],inactive
same,outcome,[4],inactive
same,outcome,[5],inactive
same,outcome,[6],inactive
same,outcome,[7],inactive
same,AC50,[8],14.6 µM (active)
C=C(C)C(=O)[O][Sn]([CH2]CCC)([CH2]CCC)[CH2]CCC,outcome,[1],inactive
same,AC50,[2],0.148 µM (active)
same,AC50,[3],0.148 µM (active)
same,AC50,[4],0.34 µM (active)
same,AC50,[5],0.148 µM (active)
same,AC50,[6],0.248 µM (active)
same,AC50,[7],0.148 µM (active)
same,AC50,[8],0.148 µM (active)
O=C(OC1CCCCC1)c1ccccc1C(=O)OC1CCCCC1,outcome,[1],inactive
same,AC50,[2],14.6 µM (active)
same,AC50,[3],20.9 µM (active)
same,AC50,[4],26.5 µM (active)
same,AC50,[5],20.9 µM (active)
same,AC50,[6],33.3 µM (active)
same,AC50,[7],20.9 µM (active)
same,AC50,[8],26.2 µM (active)
O=C(O)CCC(F)(C(F)(F)F)C(F)(F)F,outcome,[1],inactive
same,outcome,[2],inactive
same,outcome,[3],inactive
same,outcome,[4],inactive
same,outcome,[5],inactive
same,outcome,[6],inactive
same,outcome,[7],inactive
same,outcome,[8],inactive
CN(C)N=O,outcome,[1],inactive
same,outcome,[2],inactive
same,outcome,[3],inactive
same,outcome,[4],inactive
same,outcome,[5],inactive
same,outcome,[6],inactive
same,outcome,[7],inactive
same,outcome,[8],inactive
BrCCBr,outcome,[1],inactive
same,outcome,[2],inactive
same,outcome,[3],inactive
same,outcome,[4],inactive
same,outcome,[5],inactive
same,outcome,[6],inactive
same,outcome,[7],inactive
same,outcome,[8],inactive
same,outcome,[9],inactive
C[C@@H]1C[C@@H]([C@H](O)CC2CC(=O)NC(=O)C2)C(=O)[C@@H](C)C1,AC50,[1],5.67 µM (active)
same,AC50,[2],4.48 µM (active)
same,AC50,[3],17.9 µM (active)
same,AC50,[4],7.89 µM (active)
same,AC50,[5],9.45 µM (active)
same,AC50,[6],6.11 µM (active)
same,AC50,[7],2.6 µM (active)
same,AC50,[8],6.63 µM (active)
same,AC50,[9],7.88 µM (active)
COP(=S)(OC)Oc1ccc(Sc2ccc(OP(=S)(OC)OC)cc2)cc1,AC50,[1],9.58 µM (active)
same,AC50,[2],20 µM (active)
same,outcome,[3],inactive
same,outcome,[4],inactive
same,outcome,[5],inactive
same,AC50,[6],14.5 µM (active)
same,AC50,[7],14.8 µM (active)
same,AC50,[8],13.6 µM (active)
CCOP(=S)(OCC)SCCS(=O)(=O)CC,outcome,[1],inactive
same,outcome,[2],inactive
same,outcome,[3],inactive
same,outcome,[4],inactive
same,outcome,[5],inactive
same,outcome,[6],inactive
same,outcome,[7],inactive
same,outcome,[8],inactive
same,outcome,[9],inactive
C[C@]12CCC(=O)C[C@@H]1CC[C@@H]1[C@@H]2CC[C@]2(C)[C@@H](O)CC[C@@H]12,outcome,[1],inactive
same,AC50,[2],19 µM (active)
same,outcome,[3],inactive
same,outcome,[4],inactive
same,AC50,[5],29 µM (active)
same,outcome,[6],inactive
same,outcome,[7],inactive
same,outcome,[8],inactive
O=C(O)C(Cl)(Cl)Cl,outcome,[1],inactive
same,outcome,[2],inactive
same,outcome,[3],inactive
same,outcome,[4],inactive
same,outcome,[5],inactive
same,outcome,[6],inactive
same,outcome,[7],inactive
same,outcome,[8],inactive
CCOC(=O)/C=C(C)/C=C/C[C@@H](C)CCCC(C)C,AC50,[1],10.1 µM (active)
same,AC50,[2],15.5 µM (active)
same,AC50,[3],29.2 µM (active)
same,AC50,[4],33.2 µM (active)
same,AC50,[5],25.7 µM (active)
same,AC50,[6],30.7 µM (active)
same,AC50,[7],25.8 µM (active)
same,AC50,[8],20 µM (active)
same,AC50,[9],29 µM (active)
CC(C)c1ccc(CO)cc1,outcome,[1],inactive
same,outcome,[2],inactive
same,outcome,[3],inactive
same,outcome,[4],inactive
same,outcome,[5],inactive
same,outcome,[6],inactive
same,outcome,[7],inactive
same,outcome,[8],inactive
CC(C)CCCCCCOC(=O)c1ccccc1C(=O)OCCCCCCC(C)C,outcome,[1],inactive
same,outcome,[2],inactive
same,outcome,[3],inactive
same,outcome,[4],inactive
same,outcome,[5],inactive
same,outcome,[6],inactive
same,outcome,[7],inactive
same,outcome,[8],inactive
same,outcome,[9],inactive
COP(=S)(OC)Oc1ccc(S(=O)(=O)N(C)C)cc1,outcome,[1],inactive
same,outcome,[2],inactive
same,outcome,[3],inactive
same,outcome,[4],inactive
same,outcome,[5],inactive
same,outcome,[6],inactive
same,outcome,[7],inactive
same,outcome,[8],inactive
same,outcome,[9],inactive
CC(=O)[O][Hg][c]1ccccc1,AC50,[1],0.149 µM (active)
same,AC50,[2],0.989 µM (active)
same,AC50,[3],1.99 µM (active)
same,AC50,[4],1.62 µM (active)
same,AC50,[5],2.4 µM (active)
same,AC50,[6],0.56 µM (active)
same,AC50,[7],1.46 µM (active)
same,AC50,[8],1.39 µM (active)
O=C(O)C(F)(F)C(F)(F)C(F)(F)C(F)(F)C(F)(F)C(F)(F)F,outcome,[1],inactive
same,outcome,[2],inactive
same,outcome,[3],inactive
same,outcome,[4],inactive
same,outcome,[5],inactive
same,outcome,[6],inactive
same,outcome,[7],inactive
same,outcome,[8],inactive
COP(=S)(OC)Oc1cc(Cl)c(Cl)cc1Cl,outcome,[1],inactive
same,outcome,[2],inactive
same,outcome,[3],inactive
same,AC50,[4],32.6 µM (active)
same,outcome,[5],inactive
same,outcome,[6],inactive
same,outcome,[7],inactive
same,outcome,[8],inactive
same,outcome,[9],inactive
O=S(=O)(c1ccc(Cl)cc1)c1ccc(Cl)cc1,outcome,[1],inactive
same,outcome,[2],inactive
same,outcome,[3],inactive
same,outcome,[4],inactive
same,outcome,[5],inactive
same,outcome,[6],inactive
same,outcome,[7],inactive
same,outcome,[8],inactive
same,outcome,[9],inactive
CCN1CCC2(CC1)COc1cc3c(cc12)N(C(=O)c1ccc(-c2ccc(-c4nnc(C)o4)cc2C)cc1)CC3,outcome,[1],inactive
same,AC50,[2],16.7 µM (active)
same,AC50,[3],18.7 µM (active)
same,AC50,[4],14.3 µM (active)
same,AC50,[5],22.6 µM (active)
same,AC50,[6],12.8 µM (active)
same,AC50,[7],18.7 µM (active)
same,AC50,[8],12 µM (active)
same,AC50,[9],12.6 µM (active)
ClC1(Cl)C2(Cl)C3(Cl)C4(Cl)C(Cl)(Cl)C5(Cl)C3(Cl)C1(Cl)C5(Cl)C24Cl (stereo not drawn),AC50,[1],0.148 µM (active)
same,outcome,[2],inactive
same,outcome,[3],inactive
same,AC50,[4],0.149 µM (active)
same,outcome,[5],inactive
same,outcome,[6],inactive
same,outcome,[7],inactive
same,outcome,[8],inactive
CCCCCCCCc1ccc(O)cc1,AC50,[1],3.96 µM (active)
same,AC50,[2],30.8 µM (active)
same,AC50,[3],38.1 µM (active)
same,AC50,[4],33.6 µM (active)
same,AC50,[5],30.5 µM (active)
same,AC50,[6],31.2 µM (active)
same,AC50,[7],32.2 µM (active)
same,AC50,[8],31.7 µM (active)
COC[C@H](C)N(C(=O)CCl)c1c(C)csc1C,outcome,[1],inactive
same,outcome,[2],inactive
same,outcome,[3],inactive
same,outcome,[4],inactive
same,outcome,[5],inactive
same,outcome,[6],inactive
same,outcome,[7],inactive
same,outcome,[8],inactive
CC(=O)OC(c1ccccc1)C(Cl)(Cl)Cl (stereo not drawn),outcome,[1],inactive
same,outcome,[2],inactive
same,outcome,[3],inactive
same,outcome,[4],inactive
same,outcome,[5],inactive
same,outcome,[6],inactive
same,outcome,[7],inactive
same,AC50,[8],14.2 µM (active)
same,outcome,[8],inactive
Oc1cccc2cccnc12,AC50,[1],11.4 µM (active)
same,outcome,[2],inactive
same,outcome,[3],inactive
same,outcome,[4],inactive
same,AC50,[5],3.97 µM (active)
same,outcome,[6],inactive
same,outcome,[7],inactive
same,outcome,[8],inactive
same,outcome,[9],inactive
O=[N+]([O-])c1ccc(O)c([N+](=O)[O-])c1,outcome,[1],inactive
same,outcome,[2],inactive
same,outcome,[3],inactive
same,outcome,[4],inactive
same,outcome,[5],inactive
same,outcome,[6],inactive
same,outcome,[7],inactive
same,outcome,[8],inactive
same,outcome,[9],inactive
Nc1ccc(-c2ccc(N)c(Cl)c2)cc1Cl,outcome,[1],inactive
same,outcome,[2],inactive
same,outcome,[3],inactive
same,outcome,[4],inactive
same,AC50,[5],1.85 µM (active)
same,outcome,[6],inactive
same,outcome,[7],inactive
same,outcome,[8],inactive
